# Measured values taken from PubChem BioAssay (Tox21).
# Results filed as inconclusive are left out. A call without a number means that no potency is given here. Where a structure was tested more than once in an assay, its records may differ in their call. Calls of active or inactive are those of the source. The call rests on the fitted dose curve; in most records, active means well fitted activation curve with a large enough effect in the repeat runs; inconclusive means weak or mixed curves; inactive means flat fitted curve, though single readings scatter.
# Experiment: A CellTox Green Cytotoxicity Assay to monitor cytotoxicity in HEK293 cells - 8 hour (AID 1224884); further: nearly all actives have a fitted effect of over 35% in size
# Details: CellTox Green fluorescence; series mostly up to 76.8 µM; cytotoxicity increase: at the top concentration
# Text: National Center for Advancing Translational Sciences [NCATS]
# NIH Chemical Genomics Center [NCGC]
# U.S. Environmental Protection Agency [EPA]
# National Institutes of Environmental Health Sciences [NIEHS]
# National Toxicology Program [NTP]
# Cell-based models are critical for drug discovery. Determining the natural cytotoxic effects resulting from test compounds is an essential research activity. A CellTox Green Cytotoxicity Assay to monitor cytotoxicity in real time of continues cell culture during 40 hours of the compound treatment was used to screen Tox21 10K library compounds in Hek293 cells. CellTox Green Cytotoxicity Assay is a nonlytic, homogeneous, biofluorescent method to measure cytotoxicity in cell culture after experimental manipulation. The assay system uses a proprietary asymmetric cyanine dye that is excluded from viable cells but preferentially stains the dead cell's DNA. […] Viable cells produce no appreciable increases in fluorescence. Therefore, the fluorescence signal produced by the binding interaction with dead cell DNA is proportional to cytotoxicity.
# The mixture of Hek293 cell suspension and reagents were dispensed at 600cells/6 ul/well in 1536-well tissue culture treated black solid bottom plates using a Multidrop dispenser. After the assay plates were incubated at a 37 C/5% CO2 incubator for 5 hours, 23 nL of compounds dissolved in DMSO, positive and negative controls was transferred to the assay plate by a pintool work station. The plates were incubated at 37 C for 40 hours. The fluorescence intensity were measured at 0h, 8h, 16h, 24h, 32h and 40h time points using ViewLux plate reader during compound treatment.
# Potency means the concentration at half of the fitted maximal effect.
Structure (SMILES),Potency,cytotoxicity increase
CC(=O)OC/C=C(\C)CCC=C(C)C,inactive,
COCN(COC)c1nc(N(COC)COC)nc(N(COC)COC)n1,inactive,
CC(=O)c1nccs1,inactive,
CCOC(=O)c1ccc(O)cc1,inactive,
CCc1cccc(O)c1,inactive,
C=CC(=O)NCOCCCC,inactive,
COc1ccc([C@@H]2CC(=O)c3c(O)cc(O[C@@H]4O[C@H](CO[C@@H]5O[C@@H](C)[C@H](O)[C@@H](O)[C@H]5O)[C@@H](O)[C@H](O)[C@H]4O)cc3O2)cc1OC,inactive,
CCCOCC(C)O (stereo not given),inactive,
C[Si](C)(C)N[Si](C)(C)C,inactive,
O=c1n(CCCN2CCN(c3cccc(Cl)c3)CC2)nc2ccccn12,inactive,
OC[C@H]1O[C@@H](Oc2ccc(O)cc2)[C@H](O)[C@@H](O)[C@@H]1O,inactive,
Cc1ccc([N+](=O)[O-])cc1N,inactive,
Cc1nnc(NS(=O)(=O)c2ccc(N)cc2)s1,inactive,
CN1Cc2c(N)cccc2C(c2ccccc2)C1 (stereo not given),inactive,
NC1CCCCC1N (stereo not given),inactive,
CCCN(CCC)C(=O)SCC,inactive,
OCc1ccc(Cl)cc1Cl,inactive,
OCCOCCOCCOCCOCCO,inactive,
CC(=O)C(C)C,inactive,
C1CCCNCC1,inactive,

Structure (SMILES),Potency,cytotoxicity increase
CCCCCCCCO,inactive,
CCCCCCC(=O)O,inactive,
Cc1ccc(C)c(S(=O)(=O)O)c1,inactive,
Cc1cccc(C)c1[N+](=O)[O-],inactive,
Oc1ccc(Cc2ccccc2O)cc1,inactive,
COC(=O)/C=C\C(=O)OC,inactive,
CC[N+](CC)(CC(=O)Nc1c(C)cccc1C)Cc1ccccc1,inactive,
CN=C(NC#N)NCCSCc1nc[nH]c1C,inactive,
CCCCC(CC)COC(=O)c1ccc(C(=O)OCC(CC)CCCC)cc1 (stereo not given),inactive,
CC(O)CNCC(C)O (stereo not given),inactive,
CCCCCNCCCCC,inactive,
CC1=CC(=O)CC(C)(C)C1,,-15.4% (inactive)
CO[Si](CCCNCCN)(OC)OC,inactive,
O=C(O)C1=NN(c2ccc(S(=O)(=O)O)cc2)C(=O)C1,inactive,
COC(=O)OC,inactive,
CCCCCCCCCCCCCC(=O)O,,1.73% (inactive)
CC(CN1c2ccccc2Sc2ccccc21)N(C)C (stereo not given),inactive,
N#CCC(=O)O,,3.72% (inactive)
Nc1cccc(C(F)(F)F)c1,40.1 µM (active) and inactive,
COc1c2ccoc2cc2oc(=O)ccc12,inactive,
